Assay in all cases: NCI-60 one-dose screen, 48 h (100 = growth as untreated, 0 = no growth, -100 = all killed)
One assay relates to SK-MEL-2 melanoma. The conditions noted are these: 10 µM unless noted.
Another assay concerns EKVX NSCLC. The conditions noted are these: 10 µM unless noted.
Another assay has as its system SN12C renal. The conditions noted are these: 10 µM unless noted.
A further assay relates to UO-31 renal. The conditions noted are these: 10 µM unless noted.
Another assay has as its system TK-10 renal. The conditions noted are these: 10 µM unless noted.
A further assay has as its system ACHN renal. The conditions noted are these: 10 µM unless noted.
The test system of the next assay is CAKI-1 renal. The conditions noted are these: 10 µM unless noted.
A further assay has as its system A498 renal. The conditions noted are these: 10 µM unless noted.
Another assay concerns CCRF-CEM leukemia. The conditions noted are these: 10 µM unless noted.
The test system of a further assay is MOLT-4 leukemia. The conditions noted are these: 10 µM unless noted.
The subject of a further assay is SR leukemia. The conditions noted are these: 10 µM unless noted.
In another assay the test system is RPMI-8226 leukemia. The conditions noted are these: 10 µM unless noted.
The subject of another assay is OVCAR-8 ovarian. The conditions noted are these: 10 µM unless noted.
A further assay deals with OVCAR-5 ovarian. The conditions noted are these: 10 µM unless noted.
The test system of a further assay is SK-OV-3 ovarian. The conditions noted are these: 10 µM unless noted.
Another assay has as its system IGROV1 ovarian. The conditions noted are these: 10 µM unless noted.
For the next assay, the system named is OVCAR-3 ovarian. The conditions noted are these: 10 µM unless noted.
A further assay concerns HS 578T breast. The conditions noted are these: 10 µM.
Another assay has as its system NCI/ADR-RES ovarian. The conditions noted are these: 10 µM unless noted.
The subject of another assay is OVCAR-4 ovarian. The conditions noted are these: 10 µM unless noted.

The panel holds about 83,000 compounds, 20% with a hit somewhere; the sample as a whole holds those more often.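 Values shown are percent growth following 48 h exposure of cells in 96-well plates to a single concentration of compound; below 10 was considered active.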 A number with no mark means an inactive call. Active and inactive are the calls of the source.

Among the data in PubChem BioAssay (NCI) are growth values, retold here.

Regarding `CCCCNCCC(O)c1cc2ccc(C(F)(F)F)cc2c2cc(C(F)(F)F)ccc12` (stereo unspecified), the growth with SK-MEL-2 melanoma was -70.1% (active); in the assay with EKVX NSCLC, -54% (active); in the assay with SN12C renal it was -75.2% (active); in the assay on UO-31 renal it was -88.8% (active); in the assay on TK-10 renal, -91.8% (active); in the assay on ACHN renal, -82.8% (active). For the same compound, the growth in the assay with CAKI-1 renal was -74.7% (active); in the assay on A498 renal it was -6.76% (active); in the assay with CCRF-CEM leukemia, -45.5% (active); in the assay with MOLT-4 leukemia, -58.8% (active); in the assay on SR leukemia, -70.2% (active); in the assay with RPMI-8226 leukemia, -42.8% (active). Moreover, the growth is -77.3% (active) in the assay with OVCAR-8 ovarian; -79.9% (active) in the assay on OVCAR-5 ovarian; -34% (active) in the assay on SK-OV-3 ovarian; -60.9% (active) with IGROV1 ovarian; -84.8% (active) in the assay on OVCAR-3 ovarian; -55.2% (active) in the assay on HS 578T breast. The growth in the assay with NCI/ADR-RES ovarian was -74.5% (active).

In the case of `O=C(/C=C/c1cc([N+](=O)[O-])ccc1Cl)c1ccccc1`, the growth in the assay on SK-MEL-2 melanoma is 107%; in the assay on EKVX NSCLC it was 84.6%; with SN12C renal, 80.8%; in the assay on UO-31 renal, 70.8%; in the assay on TK-10 renal, 112%; with ACHN renal it was 91.2%. Further, the growth with CAKI-1 renal was 73.2%; with A498 renal, 86%; in the assay with CCRF-CEM leukemia, 68.7%; in the assay on MOLT-4 leukemia, 78%; with RPMI-8226 leukemia it was 20.9%; with OVCAR-8 ovarian, 96.3%. Besides, the growth is 96.1% in the assay with OVCAR-5 ovarian; 97.2% in the assay with OVCAR-4 ovarian; 95.4% in the assay with SK-OV-3 ovarian; 70.5% in the assay with IGROV1 ovarian; 102% with OVCAR-3 ovarian; 98.6% in the assay on HS 578T breast. The growth with NCI/ADR-RES ovarian was 93.6%.

For `CSC(=S)N/N=C(\C)c1ccccn1`, the growth with SK-MEL-2 melanoma is 21.7%; in the assay on EKVX NSCLC, 4.31% (active); in the assay with SN12C renal, 24.2%; in the assay with UO-31 renal it was -0.858% (active); in the assay on TK-10 renal, 41.7%; with ACHN renal it was 14.8%. For the same compound, the growth was -9.67% (active) in the assay on CAKI-1 renal; -3.97% (active) with A498 renal; 7.65% (active) in the assay on CCRF-CEM leukemia; 0.153% (active) in the assay on MOLT-4 leukemia; -3.68% (active) with SR leukemia; 12% with RPMI-8226 leukemia. The growth in the assay with OVCAR-8 ovarian was 14.6%; in the assay with OVCAR-5 ovarian, 27.1%; in the assay with SK-OV-3 ovarian, 30.2%; in the assay with IGROV1 ovarian, 19.4%; in the assay on OVCAR-3 ovarian it was 5.95% (active); in the assay with HS 578T breast it was 38.1%. In the assay with NCI/ADR-RES ovarian, the growth is 12.8%.

On to `C=CCOc1c(Br)cc(Br)cc1Br`, for which the growth in the assay with SK-MEL-2 melanoma was 69.3%; with EKVX NSCLC, 64%; with SN12C renal it was 62.9%; in the assay with UO-31 renal it was 28.2%; with TK-10 renal it was 102%; with ACHN renal it was 48.7%. The growth in the assay with CAKI-1 renal is 76.5%; in the assay on A498 renal, 55.9%; with CCRF-CEM leukemia, 43.6%; in the assay with MOLT-4 leukemia, 64.6%; in the assay on SR leukemia, 34.8%; in the assay on RPMI-8226 leukemia, 38.7%. Also, the growth in the assay on OVCAR-8 ovarian is 74.3%; in the assay with OVCAR-4 ovarian, 63.4%; in the assay on SK-OV-3 ovarian, 64.9%; with IGROV1 ovarian, 30%; in the assay on HS 578T breast it was 42.2%; in the assay with NCI/ADR-RES ovarian, 63.7%.

Turning to `Nc1cccc(S(=O)(=O)c2cccc(N)c2)c1`, the growth with SK-MEL-2 melanoma was 116%; with EKVX NSCLC, 105%; with SN12C renal it was 112%; in the assay with UO-31 renal, 95.8%; in the assay on TK-10 renal, 123%; with ACHN renal, 102%. The growth was 98.4% in the assay on CAKI-1 renal; 108% in the assay with A498 renal; 102% in the assay with CCRF-CEM leukemia; 10.4% in the assay on MOLT-4 leukemia; 110% in the assay on RPMI-8226 leukemia; 113% in the assay with OVCAR-8 ovarian. In addition, the growth with OVCAR-5 ovarian was 99.7%; in the assay on OVCAR-4 ovarian, 102%; in the assay with SK-OV-3 ovarian, 120%; in the assay with IGROV1 ovarian, 114%; in the assay with OVCAR-3 ovarian, 113%; with HS 578T breast, 118%. In the assay with NCI/ADR-RES ovarian, the growth is 115%.

`COc1ccccc1/C=N\NC(=S)Nc1ccc(F)cc1`: the growth is 81% with SK-MEL-2 melanoma; 75.7% with EKVX NSCLC; 81.1% in the assay on SN12C renal; 62.2% with UO-31 renal; 97.5% in the assay with TK-10 renal; 87.5% with ACHN renal. Besides, the growth with CAKI-1 renal is 88.5%; with A498 renal it was 67%; in the assay on CCRF-CEM leukemia it was 89.2%; with MOLT-4 leukemia, 57.3%; with SR leukemia, 28.6%; in the assay on RPMI-8226 leukemia, 79.8%. Also, the growth is 78.7% with OVCAR-8 ovarian; 94.1% in the assay on OVCAR-5 ovarian; 89.2% in the assay on SK-OV-3 ovarian; 72.1% with IGROV1 ovarian; 69.7% in the assay with OVCAR-3 ovarian; 70.3% in the assay on HS 578T breast. Moreover, the growth in the assay on NCI/ADR-RES ovarian is 38.4%.

Regarding `COc1ccc(C(=O)C(CN(C)C)c2ccccc2)cc1` (stereo unspecified), the growth was 14.6% in the assay with SK-MEL-2 melanoma; 28.1% with EKVX NSCLC; 31.4% in the assay with SN12C renal; -18.7% (active) in the assay on UO-31 renal; 29.5% in the assay on TK-10 renal; -71.4% (active) in the assay on ACHN renal. Moreover, the growth in the assay on CAKI-1 renal is -46.7% (active); with A498 renal, 60.2%; in the assay with CCRF-CEM leukemia it was 12.6%; with MOLT-4 leukemia, 21.7%; in the assay on RPMI-8226 leukemia it was 9.15% (active); with OVCAR-8 ovarian, 17%. The growth in the assay with OVCAR-5 ovarian is 44.3%; in the assay on OVCAR-4 ovarian, 33.4%; in the assay on SK-OV-3 ovarian, 110%; with IGROV1 ovarian, 1.31% (active); in the assay with OVCAR-3 ovarian, 0.0357% (active); in the assay on HS 578T breast, -13.8% (active). Also, the growth with NCI/ADR-RES ovarian is 9.35% (active).

Take `CC(CN1CCN(C)CC1)CN1c2ccccc2Sc2ccc(C(F)(F)F)cc21` (stereo unspecified): the growth in the assay on SK-MEL-2 melanoma was 70%; in the assay on EKVX NSCLC, 70.4%; in the assay on SN12C renal, 47.2%; in the assay with UO-31 renal, 39.2%; in the assay with TK-10 renal, 21%; in the assay on ACHN renal it was 38.1%. The growth with CAKI-1 renal was 37.3%; in the assay on A498 renal, 60.3%; in the assay on CCRF-CEM leukemia, 25.2%; in the assay with MOLT-4 leukemia, 15.9%; in the assay on SR leukemia, -23.2% (active); with RPMI-8226 leukemia, 71.3%. Besides, the growth in the assay with OVCAR-8 ovarian is 71.9%; with OVCAR-4 ovarian it was 54.5%; with SK-OV-3 ovarian it was 92.4%; in the assay with IGROV1 ovarian, 10.9%; in the assay on OVCAR-3 ovarian, 42.9%; with HS 578T breast it was 60.7%. In the assay on NCI/ADR-RES ovarian, the growth was 52.8%.
